Experiment [1] in a line: NCI Yeast Anticancer Drug Screen. Data for the rad50 strain (AID 155).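 Note: 0% = growth of vehicle-only cultures of the same strain.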 To be noted: S. cerevisiae rad50 strain growth inhibition, active compounds read high. The essentials: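 Growth of the mutant yeast was measured after compound exposure and referenced to vehicle-treated cultures.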
Experiment [2] can be described thus: NCI Yeast Anticancer Drug Screen. Data for the mec2-1 strain (AID 157). To be noted: S. cerevisiae mec2-1 strain, active compounds read high. The procedure, abridged:
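Readout is yeast growth inhibition, normalised to vehicle-treated controls, in the mec2-1 strain exposed to compound.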

A short description of experiment [3]: NCI Yeast Anticancer Drug Screen. Data for the sgs1 mgt1 strain (AID 161).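 Note: 0% = growth of cultures given vehicle only.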 To be noted: S. cerevisiae sgs1 mgt1 strain, active compounds read high. The essentials:
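Yeast cells carrying a defined DNA-repair defect were exposed to test compounds. Growth inhibition was measured relative to vehicle-treated controls.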

Experiment [4] is described as follows: NCI Yeast Anticancer Drug Screen. Data for the cln2 rad14 strain (AID 165).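 Note: 0% = growth equal to vehicle treated cultures.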 To be noted: S. cerevisiae cln2 rad14 strain, active compounds read high. The essentials: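 Relative to vehicle controls, growth inhibition of compound-treated cln2 rad14 yeast was recorded.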
Experiment [5] is described as follows: NCI Yeast Anticancer Drug Screen. Data for the bub3 strain (AID 167). To be noted: S. cerevisiae bub3 mutant strain, active compounds read high. The essentials:
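Whole-cell yeast assay. The mutant strain was incubated with compounds, and growth inhibition was determined by comparison with vehicle-treated cells.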

A short description of experiment [6]: NCI Yeast Anticancer Drug Screen. Data for the mlh1 rad18 strain (AID 175). To be noted: S. cerevisiae mlh1 rad18 strain growth inhibition, active compounds read high. The procedure, abridged:
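Test agents were incubated with a yeast strain of defined genotype (DNA damage repair defect). Inhibition of growth was derived by comparison with vehicle-exposed cultures.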

Setting [7] is: at 5.0 µM (retest, dose inferred, filed as 0.5).
Where [8] appears, read: at 50.0 µM (retest, dose inferred, filed as 5.0).

The panel holds about 79,000 compounds, 15% with a hit somewhere; the sample as a whole holds those more often. Unmarked numbers belong to inactive results. The source made the active and inactive calls. Cut-off read from the data, not from the text of the source: active = growth inhibition above about 70%; inactive = the rest.

As for `CC1COC(c2cn[nH]c2C(N)=O)C1O` (stereo not given), the growth inhibition in experiment [1] (setting [7]) was -7%; in experiment [1] (setting [8]), 13%; in experiment [1] (at 50.0 µM), -0.5%; in experiment [2] (setting [7]) it was 5%; in experiment [2] (setting [8]), 15%; in experiment [2] (at 50.0 µM) it was 21%. The growth inhibition in experiment [3] (setting [7]) is 7%; in experiment [3] (setting [8]) it was 14%; in experiment [3] (at 50.0 µM) it was -6.4%; in experiment [4] (setting [7]) it was -33%; in experiment [4] (setting [8]), -18%; in experiment [4] (at 50.0 µM), 39.4%. For the same molecule, the growth inhibition in experiment [5] (setting [7]) is 4%; in experiment [5] (setting [8]), 24%; in experiment [5] (at 50.0 µM), 0.85%; in experiment [6] (setting [7]), 3%; in experiment [6] (setting [8]) it was 16%; in experiment [6] (at 50.0 µM), 7.65%.

Take `Cc1ccc(N=Nc2sc(N)nc2C)cc1C`: the growth inhibition in experiment [1] (setting [7]) was -154%; in experiment [1] (setting [8]) it was -57%; in experiment [1] (at 50.0 µM) it was 64%; in experiment [2] (setting [7]), -51%; in experiment [2] (setting [8]), -30%; in experiment [2] (at 50.0 µM), 35.8%. For the same molecule, the growth inhibition in experiment [3] (setting [7]) is -65%; in experiment [3] (setting [8]), -45%; in experiment [3] (at 50.0 µM) it was 14.1%; in experiment [4] (setting [7]) it was -58%; in experiment [4] (setting [8]), -47%; in experiment [4] (at 50.0 µM), 30.1%. Also, the growth inhibition in experiment [5] (setting [7]) is -62%; in experiment [5] (setting [8]) it was -12%; in experiment [5] (at 50.0 µM), 87.9% (active); in experiment [6] (setting [7]), -125%; in experiment [6] (setting [8]), -52%; in experiment [6] (at 50.0 µM), 85.4% (active).

Turning to `CCOC(=O)CC(N)CC(=O)OCC`, the growth inhibition was -142% in experiment [1] (setting [7]); -157% in experiment [1] (setting [8]); 94.8% (active) in experiment [1] (at 50.0 µM); -47% in experiment [2] (setting [7]); -49% in experiment [2] (setting [8]); 39.1% in experiment [2] (at 50.0 µM). Also, the growth inhibition is -56% in experiment [3] (setting [7]); -64% in experiment [3] (setting [8]); -1.35% in experiment [3] (at 50.0 µM); -53% in experiment [4] (setting [7]); -53% in experiment [4] (setting [8]); -4.7% in experiment [4] (at 50.0 µM). Further, the growth inhibition was -67% in experiment [5] (setting [7]); -79% in experiment [5] (setting [8]); 75.2% (active) in experiment [5] (at 50.0 µM); -110% in experiment [6] (setting [7]); -113% in experiment [6] (setting [8]); 44.5% in experiment [6] (at 50.0 µM).

Turning to `CCCCCCCCNc1nc(Cl)nc2c1cnn2C`, the growth inhibition is 2% in experiment [1] (setting [7]); 40% in experiment [1] (setting [8]); 0.3% in experiment [1] (at 50.0 µM); -1% in experiment [2] (setting [7]); 59% in experiment [2] (setting [8]); -17.9% in experiment [2] (at 50.0 µM). Also, the growth inhibition in experiment [3] (setting [7]) is 3%; in experiment [3] (setting [8]), 68%; in experiment [3] (at 50.0 µM), 24.2%; in experiment [4] (setting [7]) it was -4%; in experiment [4] (setting [8]), 62%; in experiment [4] (at 50.0 µM) it was -10.6%. Further, the growth inhibition is -5% in experiment [5] (setting [7]); 80% (active) in experiment [5] (setting [8]); 42.4% in experiment [5] (at 50.0 µM); 12% in experiment [6] (setting [7]); 84% (active) in experiment [6] (setting [8]); 45.5% in experiment [6] (at 50.0 µM).

Turning to `COc1ccc(/C=N/Nc2cc(C)nc3cc4c(cc23)OCO4)c2ccccc12`, the growth inhibition in experiment [1] (setting [7]) is 20%; in experiment [1] (setting [8]), 88% (active); in experiment [1] (at 50.0 µM), 82.6% (active); in experiment [2] (setting [7]), 6%; in experiment [2] (setting [8]), 81% (active); in experiment [2] (at 50.0 µM) it was 85.8% (active). For the same molecule, the growth inhibition was 22% in experiment [3] (setting [7]); 91% (active) in experiment [3] (setting [8]); 86% (active) in experiment [3] (at 50.0 µM); 0% in experiment [4] (setting [7]); 24% in experiment [4] (setting [8]); 57.6% in experiment [4] (at 50.0 µM). The growth inhibition is 8% in experiment [5] (setting [7]); 37% in experiment [5] (setting [8]); 97.9% (active) in experiment [5] (at 50.0 µM); 12% in experiment [6] (setting [7]); 82% (active) in experiment [6] (setting [8]); 94.8% (active) in experiment [6] (at 50.0 µM).

As for `O=C(O)C1CC[N-]CC1.O=C(O)C1CC[N-]CC1.[Cl][Pt+2]([Cl])([Cl])[Cl]`, the growth inhibition in experiment [1] (setting [7]) was 30%; in experiment [1] (setting [8]) it was 90% (active); in experiment [1] (at 50.0 µM) it was 97.6% (active); in experiment [2] (setting [7]) it was 2%; in experiment [2] (setting [8]), 94% (active); in experiment [2] (at 50.0 µM), 85.2% (active). The growth inhibition is 38% in experiment [3] (setting [7]); 94% (active) in experiment [3] (setting [8]); 94.1% (active) in experiment [3] (at 50.0 µM); 0% in experiment [4] (setting [7]); 97% (active) in experiment [4] (setting [8]); 81.7% (active) in experiment [4] (at 50.0 µM). Besides, the growth inhibition in experiment [5] (setting [7]) is 17%; in experiment [5] (setting [8]) it was 93% (active); in experiment [5] (at 50.0 µM), 90.2% (active); in experiment [6] (setting [7]) it was 25%; in experiment [6] (setting [8]) it was 94% (active); in experiment [6] (at 50.0 µM) it was 88.8% (active).

With `COc1cccc2c1C(=O)c1c(O)c3c(c(O)c1C2=O)C[C@@](O)(/C(C)=N/NC(N)=S)C[C@@H]3OC1CC(N)C(O)C(C)O1` (stereo not given in full), the growth inhibition in experiment [1] (setting [7]) is 27%; in experiment [1] (setting [8]) it was 91% (active); in experiment [1] (at 50.0 µM) it was 95.5% (active); in experiment [2] (setting [7]) it was 8%; in experiment [2] (setting [8]) it was 58%; in experiment [2] (at 50.0 µM) it was 94.7% (active). Moreover, the growth inhibition is 3% in experiment [3] (setting [7]); 56% in experiment [3] (setting [8]); 96.3% (active) in experiment [3] (at 50.0 µM); 4% in experiment [4] (setting [7]); 38% in experiment [4] (setting [8]); 82.8% (active) in experiment [4] (at 50.0 µM). Further, the growth inhibition in experiment [5] (setting [7]) was 4%; in experiment [5] (setting [8]) it was 60%; in experiment [5] (at 50.0 µM), 95.3% (active); in experiment [6] (setting [7]), 8%; in experiment [6] (setting [8]) it was 75% (active); in experiment [6] (at 50.0 µM), 95.7% (active).

Consider `N#C/C(=C/c1ccc([N+](=O)[O-])o1)c1ccccc1`, for which the growth inhibition in experiment [1] (setting [7]) is -6%; in experiment [1] (setting [8]) it was -7%; in experiment [1] (at 50.0 µM), 75.8% (active); in experiment [2] (setting [7]) it was -19%; in experiment [2] (setting [8]) it was -7%; in experiment [2] (at 50.0 µM), -20.1%. Moreover, the growth inhibition was -6% in experiment [3] (setting [7]); -1% in experiment [3] (setting [8]); 27.9% in experiment [3] (at 50.0 µM); 12% in experiment [4] (setting [7]); 23% in experiment [4] (setting [8]); 32.8% in experiment [4] (at 50.0 µM). Besides, the growth inhibition in experiment [5] (setting [7]) is -4%; in experiment [5] (setting [8]), -2%; in experiment [5] (at 50.0 µM) it was -13.7%; in experiment [6] (setting [7]), -21%; in experiment [6] (setting [8]) it was 21%; in experiment [6] (at 50.0 µM) it was 5.9%.

As to `Cc1ccc(/C=C2\CCC/C(=C\c3ccc(O)c(CN4CCCCC4)c3)C2=O)cc1`, the growth inhibition in experiment [1] (setting [7]) was 16%; in experiment [1] (setting [8]), 22%; in experiment [1] (at 50.0 µM), 6.8%; in experiment [2] (setting [7]), 4%; in experiment [2] (setting [8]), 15%; in experiment [2] (at 50.0 µM), -15.2%. For the same molecule, the growth inhibition was 0% in experiment [3] (setting [7]); 25% in experiment [3] (setting [8]); 70.9% (active) in experiment [3] (at 50.0 µM); 7% in experiment [4] (setting [7]); 27% in experiment [4] (setting [8]); 42.1% in experiment [4] (at 50.0 µM). The growth inhibition in experiment [5] (setting [7]) is -34%; in experiment [5] (setting [8]) it was 28%; in experiment [5] (at 50.0 µM) it was 66.5%; in experiment [6] (setting [7]), 9%; in experiment [6] (setting [8]) it was 18%; in experiment [6] (at 50.0 µM), 84% (active).

For the molecule `C1CCC(CCNCCC2CCCCC2)CC1`, the growth inhibition in experiment [1] (setting [7]) is -1%; in experiment [1] (setting [8]), 99% (active); in experiment [1] (at 50.0 µM), 99% (active); in experiment [2] (setting [7]) it was -15%; in experiment [2] (setting [8]) it was 99% (active); in experiment [2] (at 50.0 µM), 97.5% (active). The growth inhibition in experiment [3] (setting [7]) is 25%; in experiment [3] (setting [8]), 99% (active); in experiment [3] (at 50.0 µM), 99% (active); in experiment [4] (setting [7]), -15%; in experiment [4] (setting [8]), 99% (active); in experiment [4] (at 50.0 µM), 98.7% (active). In addition, the growth inhibition in experiment [5] (setting [7]) was -8%; in experiment [5] (setting [8]), 99% (active); in experiment [5] (at 50.0 µM) it was 98.5% (active); in experiment [6] (setting [7]) it was 8%; in experiment [6] (setting [8]) it was 99% (active); in experiment [6] (at 50.0 µM), 98.7% (active).

The record behind these values is PubChem BioAssay (NCI).
